This is a sample that favours compounds with a hit; in the whole collection about 0.9% have one here.
FadD28 FP inh: blocks FadD28 binding to the bisubstrate probe; inhibition, % at 12.5 µM; 360,000 tested, 0.22% active; fluorescence polarization; in the data active = inhibition above about 8.5%, passing the limit was not always enough
UGM FP inh: inhibitors of M. tuberculosis UDP-galactopyranose mutase; P9WIQ1; AID 504406; inhibition, % at 10 µM; 320,000 tested, 0.06% active; purified UGM, fluorescence polarization probe displacement; in the data active = inhibition above about 10%, passing the limit was not always enough
RecA intein inh: inhibitors of M. tuberculosis RecA intein splicing; P9WHJ3; AID 2221; cell-free RecA intein splicing, fluorescence; inhibition, % (test concentration not listed); 290,000 tested, 0.75% active; in the data active = inhibition above about 30%;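 also: 0% = vehicle wells and 100% = reference inhibitor control wells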
Rv3671c protease: inhibits the M. tuberculosis serine protease Rv3671c; inhibition, % at 5.96 µM; P9WHR9; AID 2606; 320,000 tested, 0.048% active; in the data active = inhibition above about 38%;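 also: extracellular domain of Rv3671c used as enzyme; 0% = enzyme with DMSO and 100% = no enzyme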
Target sequence (P9WHR9 whole entry, looked up, the tested form may be a part): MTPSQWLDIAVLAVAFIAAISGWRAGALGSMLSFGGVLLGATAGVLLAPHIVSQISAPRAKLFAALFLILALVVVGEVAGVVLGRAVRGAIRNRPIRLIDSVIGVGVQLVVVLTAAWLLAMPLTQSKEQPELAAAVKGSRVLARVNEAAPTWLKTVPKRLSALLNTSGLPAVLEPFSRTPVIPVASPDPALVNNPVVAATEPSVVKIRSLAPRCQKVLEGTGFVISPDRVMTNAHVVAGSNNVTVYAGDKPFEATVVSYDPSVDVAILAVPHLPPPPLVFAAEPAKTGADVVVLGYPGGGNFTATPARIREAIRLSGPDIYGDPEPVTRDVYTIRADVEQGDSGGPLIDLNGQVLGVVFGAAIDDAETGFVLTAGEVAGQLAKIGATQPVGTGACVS
TcdB GH inh: blocks C. difficile toxin B glycohydrolase activity | TcdB glycohydrolase enzymatic assay, plate reader | P18177 | inhibition, % at 9.99 µM | 350,000 tested, 0.24% active; in the data active = inhibition above about 10%
BioA inh: blocks M. tuberculosis BioA enzyme activity. AID 602481. inhibition, % at 9.99 µM. 360,000 tested, 0.096% active. purified M. tuberculosis BioA enzyme, plate reader; in the data active = inhibition above about 40%
Active calls of the source: *; · = no result given; ! = not confirmed by another sample.

SMILES	FadD28 FP inh	UGM FP inh	RecA intein inh	Rv3671c protease	TcdB GH inh	BioA inh
C[C@H](CO)N1C[C@H](C)[C@H](CN(C)S(=O)(=O)c2cccs2)OCCCC[C@H](C)Oc2ccc(NC(=O)Cc3ccccc3)cc2C1=O	·	·	·	·	·	-3.9
Nc1ccc2[nH]ncc2c1	-1.8	-3.7	61.4*	2.5	1.8	1.4
COc1ccc(OC)c(N2C(=O)C(Cl)=C(N3CCOCC3)C2=O)c1	-3.5	-0.5	70.4*	-0.6	·	-0.4
C[C@H]1CN([C@@H](C)CO)S(=O)(=O)c2ccc(C3=CCCC3)cc2O[C@H]1CN(C)S(=O)(=O)c1cn(C)cn1	·	·	·	·	-0.1	2.6
COc1cc(/C=C2/SC(=Nc3ccc(O)cc3)NC2=O)cc(OC)c1O	-2.1	-0.7	-0.7	2.5	-4.8	·
O=C(CSc1ccc2c(c1)OCCO2)Nc1ccccc1	-0.6	·	·	·	1.0	0.2
CCn1nc(C)c(C2C(C#N)=C(N)Oc3n[nH]c(C)c32)c1C (stereo not given)	1.3	-2.3	41.6*	-0.5	0.8	·
CC(=O)N(C)C[C@@H]1Oc2ncc(-c3cccc(F)c3)cc2C(=O)N([C@@H](C)CO)C[C@H]1C	·	·	·	·	0.4	-0.4
Cc1cccc(/C=N/NC(=O)C(C)Nc2cccc3ccccc23)n1 (stereo not given)	-1.9	-0.4	74.7*	12.3	·	-2.8
CO[C@H]1CN(C)C(=O)c2cc(NS(=O)(=O)Cc3ccccc3)ccc2OC[C@@H](C)NC[C@@H]1C	·	·	·	·	·	-2.2
COc1cc([N+](=O)[O-])ccc1NC(=O)Oc1ccc(NC(C)=O)cc1	-1.1	-0.1	0.7	-4.2	10.4*	1.5
O=C(O)CCC(=O)Nc1ccc(C(=O)OCC(=O)c2ccc(Cl)cc2)cc1	15.0*	-0.9	-1.5	-4.1	1.5	-1.4
COc1ccc(NC(=O)N(C)C[C@@H]2OCCCC[C@H](C)Oc3ccc(NC(=O)NC4CCCCC4)cc3C(=O)N([C@H](C)CO)C[C@@H]2C)cc1	·	·	·	·	-3.1	-2.3
O=c1c2ccccc2nc(/C=C/c2cccnc2)n1CCc1ccccc1	-5.6	-0.3	42.9*	-1.3	1.7	15.8
COc1ccc(C2C(=O)NN=C2C)cc1 (stereo not given)	0.2	·	·	·	0.6	·
O=C(O)c1ccccc1-c1ccc(/C=c2\sc3nc4cc(Br)cnc4n3c2=O)o1	23.7*	-1.9	-12.2	5.9	·	-0.2
O=S(=O)(c1ccc(F)cc1)N1CCN(Cc2nnc(-c3ccccc3)o2)CC1	-0.8	-2.4	·	7.4	0.7	-0.4
O=C(CCN1CCCCC1)N[C@@H]1CC[C@@H](CCNS(=O)(=O)c2ccc(Cl)cc2)O[C@H]1CO	·	·	·	·	-0.6	3.1
O=C(Nc1cc(S(=O)(=O)N2CCOCC2)ccc1N1CCOCC1)c1ccccc1Cl	-0.4	-2.3	·	4.4	14.3*	0.9
CC(=O)NC1C(=O)N(CCN2CCOCC2)c2ccc(Br)cc21 (stereo not given)	0.0	-1.4	50.9*	11.2	-8.9	-1.5
S=C(NCCc1ccccc1)Nc1ncccn1	-1.2	·	·	·	10.6*	-0.3
C[C@H](CO)N1C[C@H](C)[C@@H](CN(C)C(=O)c2ccccc2)Oc2cc(C#CC3(O)CCCC3)ccc2S1(=O)=O	·	·	·	·	0.3	0.2
Cc1noc(C)c1NC(=O)N(C)C[C@@H]1Oc2c(NC(=O)Nc3ccc(C(F)(F)F)cc3)cccc2C(=O)N([C@H](C)CO)C[C@H]1C	·	·	·	·	-1.1	0.7
Cc1noc(NS(=O)(=O)c2ccc(NC(=O)Nc3ccc(Cl)c(Cl)c3)cc2)c1C	31.2*	5.0	20.0	-31.4	·	8.6
CC1(C)C(/C=C/C=C/C=C/C=C2\N(CCCCS(=O)(=O)O)c3ccc4ccccc4c3C2(C)C)=[N+](CCCCS(=O)(=O)[O-])c2ccc3ccccc3c21	11.7*	0.5	·	-86.7	·	0.4
SMILES	FadD28 FP inh	UGM FP inh	RecA intein inh	Rv3671c protease	TcdB GH inh	BioA inh
CCC(=O)Nc1ccc2c(c1)C(=O)N(C)[C@H]1CC[C@@H](CC(=O)NCc3ccccc3)O[C@@H]1CO2	·	·	·	·	-0.6	-0.7
Cc1cc(C)c(S(=O)(=O)ON2C(=O)c3ccccc3C2=O)cc1C	-0.2	3.0	59.7*	-2.8	·	0.3
FC(F)(F)c1cccc(NC(=S)Nc2ccc(Cl)c(Cl)c2)c1	-6.2	-3.0	0.0	-3.8	-0.5	6.6
O=[N+]([O-])c1ccc(/C=N/n2cnc3ccccc32)s1	-0.5	11.3*	1.6	-10.2	-0.1	-3.0
COc1ccc(S(=O)(=O)N(C)C[C@@H]2Oc3ccc(NC(=O)Nc4c(C)noc4C)cc3C(=O)N([C@H](C)CO)C[C@H]2C)cc1	·	·	·	·	-1.5	2.4
O=C(O)[C@H]1[C@H](CO)[C@H]2Cn3c(ccc(C4=CCCCC4)c3=O)[C@H]2N1C(=O)Cc1cccnc1	·	·	·	·	-0.5	·
O=C(COC(=O)CN1C(=O)NC2(CCCC2)C1=O)NCc1ccc(Cl)cc1Cl	-2.6	11.2*	·	-1.2	1.6	·
Cc1noc(C)c1NC(=O)N(C)C[C@@H]1Oc2ccc(NC(=O)Cc3ccccc3)cc2CC(=O)N([C@@H](C)CO)C[C@@H]1C	·	·	·	·	-0.7	-0.6
Cc1cc(C)c(S(=O)(=O)c2ccc(Cl)cc2C)c(Cl)n1	-2.7	1.5	1.9	-1.1	10.5*	·
O=C1C(=O)C(Cl)=C(Cl)C(Cl)=C1Cl	11.1*	·	·	·	·	-0.6
Cc1ccc(S(=O)(=O)N2CC(CO)=CCC2c2ccccc2)cc1 (stereo not given)	·	·	·	·	25.5*	·
CCC(CC)C1C(C#N)=C(N)Oc2n[nH]c(-c3ccccc3)c21 (stereo not given)	0.4	2.3	3.6	-116.7	·	-0.4
O=C(COc1ccccc1)Nc1ccc(CN2CCCCC2)cc1	15.8*	-3.3	-46.5	-3.5	1.2	7.8
Cc1cccc(OCCN2CSC(=S)N(C)C2)c1	-4.5	0.5	41.9*	-5.8	·	·
O=C1NC(=S)SC1=Cc1ccc(N(CCCl)CCCl)cc1	13.6*	·	·	·	1.0	-16.8
CCOC(=O)c1cc(C)sc1NC(=O)CSC1=NCCS1	-2.5	-0.6	32.4*	-7.0	1.0	0.0
CCOC(=O)c1ccc(N2C(=O)c3n[nH]c(-c4ccco4)c3C2c2ccc([N+](=O)[O-])cc2)cc1 (stereo not given)	-6.3	1.2	31.9*	-151.3	·	2.5
O=C(Cc1ccc(Cl)cc1)NCc1ccccc1Cl	-1.6	-1.2	-0.5	2.5	0.9	·
O=C(NCCc1ccc(Cl)cc1)C1CCN(S(=O)(=O)c2ccc(Br)s2)CC1	-6.6	-0.1	-1.4	-5.1	15.7*	·
CCOC(=O)c1c(C)oc2c1c(C(c1ccccc1)N1CCOCC1)c(O)c1ccccc12 (stereo not given)	-1.5	-3.7	-3.1	-3.6	·	-1.0
O=c1oc(-c2ccc(Br)cc2)nc2ccccc12	-4.3	-1.1	12.7	-3.6	12.3*	0.1
O=C(Nc1ccc(N2CCOCC2)c(Cl)c1)c1ccc(Cl)cc1	-0.6	0.0	2.9	4.5	22.1*	2.6
Cc1ccc(CSCCNC(=O)c2ccc(NS(C)(=O)=O)cc2)cc1	15.4*	0.1	7.4	-7.3	-0.9	-1.6

Source: PubChem BioAssay (several laboratories)
